PubChem BioAssay (Tox21)
Values joined by “and” are separate entries in the source; they are usually repeats but may differ in a detail not shown here. Equal values may be shown once. Inconclusive results are not listed. Active and inactive are the calls of the source. Unless noted, calls come from the whole dose curve; as a rule, active = well fitted curve in the direction sought with a large enough effect in the repeat runs; inconclusive = weak or mixed curves; inactive = no such curve, though single readings can be large; an effect the other way counts as inactive or inconclusive.

Assays:
[1] = target: Luciferin 4-monooxygenase (Photinus pyralis) (UniProt P08659); assay: qHTS assay to identify small molecule inhibitors of firefly luciferase (AID 1224835); note: nearly all actives have a fitted effect of over 25% in size
Chain of Luciferin 4-monooxygenase (Photinus pyralis) (P08659 whole entry, looked up): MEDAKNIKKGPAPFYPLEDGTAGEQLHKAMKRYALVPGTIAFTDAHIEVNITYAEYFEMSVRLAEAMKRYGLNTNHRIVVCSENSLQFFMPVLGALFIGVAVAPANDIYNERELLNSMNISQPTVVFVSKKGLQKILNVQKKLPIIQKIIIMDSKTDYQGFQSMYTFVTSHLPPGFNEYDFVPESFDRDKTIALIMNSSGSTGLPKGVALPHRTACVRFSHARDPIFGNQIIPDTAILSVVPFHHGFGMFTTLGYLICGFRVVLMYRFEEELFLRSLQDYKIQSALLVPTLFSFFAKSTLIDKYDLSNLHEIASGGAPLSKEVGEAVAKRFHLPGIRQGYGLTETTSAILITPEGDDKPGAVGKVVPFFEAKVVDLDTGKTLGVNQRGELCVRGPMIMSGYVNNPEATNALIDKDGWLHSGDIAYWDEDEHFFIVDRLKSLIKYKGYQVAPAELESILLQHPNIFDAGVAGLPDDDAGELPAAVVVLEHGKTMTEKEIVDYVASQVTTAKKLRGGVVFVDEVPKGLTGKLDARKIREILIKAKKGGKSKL
In short: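 Quantitative HTS format; KM concentrations of both substrates. Purified P. pyralis FLuc activity quantified from luminescence images.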

[2] = qHTS assay to identify small molecule agonists of the constitutive androstane receptor (CAR) signaling pathway - cell viability counter screen (AID 1224836); note: nearly all actives have a fitted effect of over 45% in size
In short: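 Compound titrations (15 concentrations) went onto HepG2-CYP2B6-hCAR cells 4 h after seeding, alongside PK11195 at a final 0.75 uM; a 23 h, 37 C/5% CO2 incubation preceded CellTiter-Fluor viability measurement.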

[3] = qHTS assay to identify small molecule antagonists of the constitutive androstane receptor (CAR) signaling pathway - cell viability counter screen (AID 1224837); note: nearly all actives have a fitted effect of over 45% in size
In short: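 Using CellTiter-Fluor, viability is scored in HepG2 cells stably carrying hCAR and a 2.2kb CYP2B6 reporter after 23 hr compound exposure across 15 concentrations, with CITCO present at 50 nM.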

[4] = target: Nuclear receptor subfamily 1 group I member 3 (Homo sapiens) (UniProt Q14994); assay: qHTS assay to identify small molecule antagonists of the constitutive androstane receptor (CAR) signaling pathway (AID 1224838);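 note: HepG2 cells stably expressing hCAR with CYP2B6 luciferase reporter stimulated by CITCO; nearly all actives have a fitted effect of over 40% in size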
Chain of Nuclear receptor subfamily 1 group I member 3 (Homo sapiens) (Q14994 whole entry, looked up): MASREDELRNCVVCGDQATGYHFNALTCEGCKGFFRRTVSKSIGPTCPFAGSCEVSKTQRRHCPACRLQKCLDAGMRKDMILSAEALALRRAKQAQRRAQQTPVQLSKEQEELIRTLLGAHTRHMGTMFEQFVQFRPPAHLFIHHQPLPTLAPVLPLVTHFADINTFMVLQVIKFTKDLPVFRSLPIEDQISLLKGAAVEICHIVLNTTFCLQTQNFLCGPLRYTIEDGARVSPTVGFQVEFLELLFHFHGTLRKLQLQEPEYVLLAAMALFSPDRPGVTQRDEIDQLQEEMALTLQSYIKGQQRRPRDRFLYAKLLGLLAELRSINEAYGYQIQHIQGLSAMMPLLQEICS
In short: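 Reporter luminescence was quantified after 24 h exposure of hCAR/CYP2B6-2.2kb double-stable HepG2 cells to compounds at 15 concentrations in the presence of 50 nM CITCO final.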

[5] = target: Nuclear receptor subfamily 1 group I member 3 (Homo sapiens) (UniProt Q14994); assay: qHTS assay to identify small molecule agonists of the constitutive androstane receptor (CAR) signaling pathway (AID 1224839); note: nearly all actives have a fitted effect of over 15% in size
In short: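 In this screen, CAR-driven CYP2B6 promoter activity is measured by luminescence in HepG2-CYP2B6-hCAR cells after 24 h with test compounds and 0.75 uM PK11195 (final concentration).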

[6] = qHTS assay to identify small molecule antagonists of the estrogen related receptor signaling pathway with the pleiotropic PPARgamma coactivator (PGC) from Tox21 10K library - cell viability counter screen (AID 1224840; active = well fitted cell-killing curve with a large enough effect in the repeat runs, not every such curve was filed as active; note: nearly all actives have a fitted effect of over 40% in size)
In short: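 Here the PGC/ERR cells serve as a cytotoxicity control: they are exposed to compounds for 17.5 hours at 37 C, and live-cell signal is quantified using CellTiter-Fluor fluorescence.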

[7] = qHTS assay to identify small molecule antagonists of the estrogen related receptor signaling pathway with the pleiotropic PPARgamma coactivator (PGC) from Tox21 10K library (AID 1224841; call rule not given here; note: actives are mostly falling curves and most rising ones were filed inactive; nearly all actives have a fitted effect of over 50% in size)
In short: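 Each well held 2,000 PGC/ERR cells, pre-incubated six hours (37 C, 5% CO2). Test substances in DMSO were added by pin tool and left for 18 h at 37 C before luciferase detection by One-Glo.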

[8] = qHTS assay to identify small molecule agonists of the estrogen related receptor signaling pathway with the pleiotropic PPARgamma coactivator (PGC) from Tox21 10K library (AID 1224842); note: nearly all actives have a fitted effect of over 15% in size
In short: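 PGC/ERR reporter cells (NTP line) were seeded 2,000 per well, rested 6 h at 37 C/5% CO2, then pin-dosed with compounds in DMSO for 18 h at 37 C; luciferase read by One-Glo luminescence after 30 min at room temperature.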

[9] = target: Thyrotropin receptor (Homo sapiens) (UniProt P16473); assay: qHTS assay to identify small molecule agonists of the thyroid stimulating hormone receptor (TSHR) signaling pathway (AID 1224843; calls by dose curve; note: nearly all actives have a fitted effect of over 45% in size)
Chain of Thyrotropin receptor (Homo sapiens) (P16473 whole entry, looked up): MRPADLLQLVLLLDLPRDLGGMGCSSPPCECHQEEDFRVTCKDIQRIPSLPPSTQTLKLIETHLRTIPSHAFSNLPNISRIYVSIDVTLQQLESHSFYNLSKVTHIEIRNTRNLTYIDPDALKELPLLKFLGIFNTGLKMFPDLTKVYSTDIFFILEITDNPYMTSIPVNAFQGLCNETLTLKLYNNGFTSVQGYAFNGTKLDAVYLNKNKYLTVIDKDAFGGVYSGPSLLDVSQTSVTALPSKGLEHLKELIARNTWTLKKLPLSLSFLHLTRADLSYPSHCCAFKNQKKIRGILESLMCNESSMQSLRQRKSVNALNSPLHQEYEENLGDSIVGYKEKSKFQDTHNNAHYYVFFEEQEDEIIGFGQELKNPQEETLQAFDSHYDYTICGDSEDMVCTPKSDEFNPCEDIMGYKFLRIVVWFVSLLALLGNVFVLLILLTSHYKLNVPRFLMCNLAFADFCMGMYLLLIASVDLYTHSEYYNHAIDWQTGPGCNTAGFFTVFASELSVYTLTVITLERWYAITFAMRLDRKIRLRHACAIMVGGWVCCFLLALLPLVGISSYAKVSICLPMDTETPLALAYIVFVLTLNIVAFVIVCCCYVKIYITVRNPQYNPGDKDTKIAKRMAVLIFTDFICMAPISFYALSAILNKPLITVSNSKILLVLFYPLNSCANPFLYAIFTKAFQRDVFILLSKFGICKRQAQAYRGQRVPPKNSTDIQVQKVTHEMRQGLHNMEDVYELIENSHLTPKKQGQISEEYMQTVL
In short: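 Cell line HEK293 with TSHR; density 800/well. Exposure 30 min RT. Readout HTRF cAMP (cAMP-d2/anti-cAMP-cryptate), 1 h RT before reading.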

[10] = qHTS assay to identify small molecule agonists of the hypoxia (HIF-1) signaling pathway - cell viability counter screen (AID 1224844; calls by dose curve; note: nearly all actives have a fitted effect of over 50% in size)
In short: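 Multiplexed with the HRE beta-lactamase assay, this viability read used CellTiter-Glo luminescence (30 min, RT) on HRE-bla ME-180 cells treated 17 hrs with compounds in 0.5% dialyzed FBS medium.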

Measured: Potency
Potency is the fitted concentration of half-maximal effect.

BrC(Br)Br
inactive: [1] | [2] | [3] | [4] | [5] | [6] | [7] | [8] | [9] | [10]

Cc1cc(N=Nc2ccccc2C)ccc1N
active: [1] 5.64 µM and 6.33 µM | [2] 17.2 µM and 1.09 µM | [3] 3.06 µM | [5] 30.6 µM and 48.6 µM | [6] 38.6 µM and 27.3 µM | [8] 4.33 µM and 2.43 µM
inactive: [4] | [7] | [10]

CCCCCCCCCC[N+](C)(C)CCCCCCCCCC
active: [2] 43.3 µM | [3] 24.3 µM | [4] 27.3 µM | [6] 27.3 µM | [10] 27.5 µM
inactive: [1] | [5] | [9]

N#CSCSC#N
active: [2] 44.2 µM and 48.1 µM | [3] 27.9 µM and 27 µM | [4] 19.8 µM and 24.1 µM | [6] 55.7 µM and 53.9 µM | [10] 17.8 µM and 8.62 µM
inactive: [1] | [5] | [7] | [8]

CC1(C)CN=C(NN=C(/C=C/c2ccc(C(F)(F)F)cc2)/C=C/c2ccc(C(F)(F)F)cc2)NC1
active: [2] 24.3 µM | [3] 21.7 µM | [4] 19.3 µM | [6] 17.2 µM | [7] 27.3 µM | [10] 21.9 µM
inactive: [1] | [5] | [8] | [9]

C1CCC2CCCCC2C1 (stereo unspecified)
inactive: [1] | [2] | [3] | [4] | [5] | [6] | [7] | [8] | [10]

Cl/C=C\CCl
inactive: [1] | [2] | [3] | [4] | [5] | [6] | [7] | [8] | [9] | [10]

CCOc1cc(C(C)(C)C)ccc1C1COC(c2c(F)cccc2F)=N1 (stereo unspecified)
inactive: [1] | [2] | [3] | [4] | [6] | [8]
active: [5] 18.6 µM

CC(C)CBr
inactive: [1] | [2] | [3] | [4] | [5] | [6] | [8] | [9] | [10]

O=C/C(Cl)=C(/Cl)C(=O)O
inactive: [1] | [2] | [3] | [4] | [5] | [6] | [7] | [8] | [9]

COc1ccc(/C(=C/C(=O)N2CCOCC2)c2ccc(Cl)cc2)cc1OC
inactive: [1] | [2] | [3] | [4] | [5] | [6] | [7] | [8] | [9] | [10]

c1ccc(Nc2ccc3ccccc3c2)cc1
active: [1] 22.3 µM and 31.7 µM | [5] 30.5 µM and 48.6 µM | [8] 27.1 µM and 30.6 µM | [9] 48.3 µM
inactive: [2] | [3] | [4] | [6] | [7]

ClC1=C(Cl)C2(Cl)C3C(Cl)C(Cl)CC3C1(Cl)C2(Cl)Cl (stereo unspecified)
active: [5] 3.05 µM and 15.4 µM | [6] 61.1 µM | [7] 60.9 µM and 43.3 µM | [10] 21.8 µM
inactive: [1] | [2] | [3] | [4] | [8]

CC(C)Oc1cccc(NC(=O)c2ccccc2C(F)(F)F)c1
inactive: [1] | [2] | [3] | [4] | [6] | [8]
active: [5] 61.1 µM

C[C@]12CC[C@@H]3c4ccc(OC(=O)N(CCCl)CCCl)cc4CC[C@H]3[C@@H]1CC[C@@H]2O
inactive: [1] | [2] | [3] | [4] | [5] | [6] | [8] | [9] | [10]

COc1cc(C=O)cc2c1[C@H](COC(N)=O)[C@]1(OC(C)=O)ON2C[C@H]2[C@@H]1N2C(C)=O
inactive: [1] | [5] | [6] | [8] | [9]
active: [2] 0.611 µM | [3] 0.433 µM | [4] 0.0486 µM | [7] 1.93 µM | [10] 3.89 µM

CCOC(=O)c1ccccc1S(=O)(=O)NC(=O)Nc1nc(Cl)cc(OC)n1
inactive: [1] | [2] | [3] | [4] | [5] | [6] | [10]

N#C/C=C/c1ccccc1
inactive: [1] | [2] | [3] | [4] | [5] | [6] | [10]

Oc1ccc2ccc3cccc4ccc1c2c34
inactive: [2] | [3] | [4] | [6] | [9] | [10]
active: [1] 79.6 µM | [5] 61.1 µM

c1ccc2c(c1)[nH]c1cnccc12
inactive: [1] | [2] | [3] | [4] | [5] | [6] | [9] | [10]

ClCc1ccc(Cl)cc1Cl
inactive: [1] | [2] | [3] | [4] | [5] | [6] | [10]
